Data from PubChem BioAssay AID1865 (National Center for Advancing Translational Sciences (NCATS), 2009).
Hit rate of the full screen: of about 280,000 compounds, about 540 (0.19%) were called active. Another 2% or so got no clear call; they are omitted. The sample as a whole holds a higher share of actives than the screen did. A number with no mark means an inactive call. Calls come from the whole dose curve; as a rule, active = well fitted activation curve with a large enough effect; inconclusive = small, poorly fitted or top-dose-only effect; inactive = flat fitted curve, though single readings scatter.

experiment: Quantitative High-Throughput Screen for Regulators of Epigenetic Control; details: murine LDR cells, GFP reporter derepression, 30 h; series mostly up to 53.9 µM; GFP activation: at the top concentration; note: nearly all actives have a fitted effect of over 60% in size; for GFP activation: % of control where 0% means no effect
Text: NIH Molecular Libraries Screening Centers Network [MLPCN] NIH Chemical Genomics Center [NCGC] MLSCN Grant: 1 X01 MH079860-01 Assay Provider: Elisabeth D. Martinez, University of Texas SW Medical Center NCGC Assay Overview: The Locus Derepression (LDR) assay detects the derepression or induction of a GFP reporter that is stably integrated in a genomic region of murine cells that is presumably silenced. Transcription of the GFP reporter is controlled by a CMV promoter, which normally is constitutively active. However, this cell line, termed LDR, was selected for lack of constitutive production of GFP. GFP production can be induced by incubating the cells with histone deacetylase or DNA methyltransferase inhibitors (Martinez et al., 2006). Compounds that derepress or induce this reporter locus are identified by enumerating GFP positive cells using a laser-scanning microplate cytometer (Auld et al., 2006). This assay was screened against the MLSMR earlier (AID 597; (Johnson et al., 2008) and has been rescreened here against the expanded collection.
NCGC Assay Protocol Summary: Three hundred LDR cells in 5 uL per well were dispensed into black, clear-bottom 1536-well plates. Twenty-three nL compound was transferred to the assay plate and cells were incubated 30 hours at 37 C. Medium was removed, cells were washed two times with PBS, and GFP-positive cells were enumerated as fluorescent objects between the sizes of 20 to 120 um width and depth using an Acumen Explorer. References Auld, DS, Johnson, RL, Zhang, YQ, Veith, H, Jadhav, A, Yasgar, A, Simeonov, A, Zheng, W, Martinez, ED, Westwick, JK, Austin, CP, Inglese, J (2006). Fluorescent protein-based cellular assays analyzed by laser-scanning microplate cytometry in 1536-well plate format. Methods Enzymol 414: 566-89. Johnson, RL, Huang, W, Jadhav, A, Austin, CP, Inglese, J, Martinez, ED (2008). A quantitative high-throughput screen identifies potential epigenetic modulators of gene expression. Anal Biochem 375: 237-48. Martinez, ED, Dull, AB, Beutler, JA, Hager, GL (2006). High-content fluorescence-based screening for epigenetic modulators. Methods Enzymol 414: 21-36.
Potency is the fitted concentration of half-maximal effect.

Row | Structure (SMILES) | GFP activation [%] | Potency
1 | COc1cccc(Cn2c(CNS(=O)(=O)c3ccc(Cl)s3)nc3cccnc32)c1 | 1.14 | –
2 | Cc1ccccc1-n1nnc2c(=O)oc3ccccc3c21 | – | 15.8 µM (active)
3 | CC(C)CCN(C(=O)Nc1ccc(Cl)c(Cl)c1)C(C)c1cccs1 (configuration not stated) | -0.998 | –
4 | Cc1cccc(N2CCN(c3c(CN4CCCC4)c(=O)oc4ccccc34)CC2)c1C | -0.594 | –
5 | Cc1ccccc1C(=O)Nc1nnc(S(=O)(=O)N(C)c2ccc(Cl)cc2)s1 | 3.16 | –
6 | CC(=O)c1ccc(NC(c2ccc(F)cc2)c2nnc(-c3ccccc3)o2)cc1 (configuration not stated) | 1.06 | –
7 | O=C(NCc1ccccc1Cl)c1cccn1-c1nnc(N2CCCCC2)s1 | 0.374 | –
8 | COc1cc2[nH]c(=O)n(Cc3ccc(C(=O)NCc4ccc(C)cc4)cc3)c(=O)c2cc1OC | 6.33 | –
9 | COc1ccccc1-c1nnc(C2CCN(C(=O)c3ccc(Cl)cc3)CC2)o1 | 1.22 | –
10 | CCCn1c2ccccc2c2cnn(CC(=O)NCCCOC(C)C)c(=O)c21 | 0 | –
11 | COc1cc(CN(C(=O)c2ccccc2Br)c2ccccn2)cc(OC)c1OC | 0.833 | –
12 | COc1cc2c(cc1OC)C(COc1ccc(F)cc1)N(C(=O)c1ccccc1F)CC2 (configuration not stated) | 1.18 | –
13 | CCOC(=O)c1ccc(NC(=O)CC2C(=O)N(c3ccccc3)C(=O)N2Cc2cccs2)cc1 (configuration not stated) | -0.348 | –
14 | COc1ccc(OCc2cn3c(C)cc(C)nc3n2)cc1 | -0.866 | –
15 | COc1ccc(Nc2ncc3c(n2)CCN(C(=O)OC(C)(C)C)C3)cc1 | 7.82 | –
16 | CCOC(=O)C(=CNc1cccc(C)n1)C(=O)OCC | 2.11 | –
17 | COc1cccc(-c2nnc(SCC(=O)N3CCC(C)CC3)o2)c1 | -1.77 | –
18 | CC(C)c1ccc(NC(=O)CN(C)S(=O)(=O)c2ccc3c(c2)c(=O)n(C)c(=O)n3C)cc1 | -1.11 | –
19 | COc1cccc(C(=O)NC2(C(F)(F)F)C(=O)Nc3c2c(=O)[nH]c(=O)n3-c2ccc(C)cc2)c1 (configuration not stated) | 0 | –
20 | Cc1cccc(NC(=O)CSc2nnc(CNC(=O)c3cccc(C)c3)n2-c2ccccc2)c1 | 0 | –
21 | CCOc1ccc(NC(=O)c2cc3c(=O)n(Cc4cccs4)ccc3nc2C)cc1 | 0 | –
22 | CCCC(=O)Nc1nnc(-c2ccccc2)o1 | 1.08 | –
23 | CCOC(=O)C1CCCN(S(=O)(=O)c2cc(-c3cc(C)no3)ccc2OC)C1 (configuration not stated) | -1.08 | –
24 | COc1cc(OC)c(OC)cc1/C=C/c1nc2cc3ccccc3cc2c(=O)n1-c1ccc(F)c(Cl)c1 | 0.436 | –

Row | Structure (SMILES) | GFP activation [%] | Potency
25 | CCOC(=O)CC1C(=O)NCCN1C(=O)COc1ccc(Br)cc1C (configuration not stated) | -3.32 | –
26 | CN(c1ccccc1)c1ccc(/C=c2\s/c(=C(/C#N)C(=O)C(C)(C)C)n(Cc3ccco3)c2=O)cc1 | – | 6.31 µM (active)
27 | COc1ccc(C(=O)CSc2nc(C)cc(C)n2)cc1[N+](=O)[O-] | 1.6 | –
28 | Cc1nn(C(C)C(=O)Nc2ccc(C(C)C)cc2)c(=O)c2c1sc1ccccc12 (configuration not stated) | 1.04 | –
29 | CC(=O)Nc1cccc(Oc2cc(C#N)c(C#N)cc2N2CCOCC2)c1 | -1.01 | –
30 | COc1cc(NC(=O)Cn2c(=O)n(Cc3ccco3)c(=O)c3oc4ccccc4c32)cc(OC)c1 | 4.43 | –
31 | Cc1ccc(Cl)cc1N(C)C(=O)C1CCCN(c2ncnc3onc(-c4ccc(F)cc4)c23)C1 (configuration not stated) | -0.432 | –
32 | Cc1ccc(Nc2c(-c3ccc(N(C)C)cc3)nc3nc[nH]n23)cc1 | -0.937 | –
33 | CCOc1ccccc1C(=O)Nc1ccc(S(=O)(=O)N2CCCCC2c2cccnc2)cc1 (configuration not stated) | 2.78 | –
34 | COc1cccc(CNC(=O)C(=O)NCC(c2cccs2)S(=O)(=O)c2ccccc2)c1 (configuration not stated) | 4.17 | –
35 | Cc1c(Cl)cccc1NC(=O)N1CCN(C(=O)c2nsc3ccccc23)CC1 | 5.4 | –
36 | Cc1cccc2c1-c1sc(C(=O)Nc3ccc(F)cc3F)cc1CO2 | 0 | –
37 | O=C(Nc1ccncc1)c1cc(-c2ccccn2)nc2ccc(Br)cc12 | 1.14 | –
38 | O=C1CCCc2cc(S(=O)(=O)N3CCCC(C(=O)NCc4ccccc4)C3)ccc2N1 (configuration not stated) | 1.06 | –
39 | Cc1ccc2nc(-c3ccncc3)cc(C(=O)Nc3ccc4c(c3)OCCO4)c2c1 | 2.23 | –
40 | COc1ccc(-n2nnc(-c3nsc(NC(=O)c4ccc(C)c(C)c4)n3)c2C)cc1Cl | -3.18 | –
41 | COc1cccc(C(=O)c2sc3nc(-c4ccccc4)cc(C(F)(F)F)c3c2N)c1 | – | 1.58 µM (active)
42 | COc1cccc(NC(=O)N(Cc2cn(C)c3ccccc23)C2CCCCCC2)c1 | 2.27 | –
43 | Cc1c(-c2nsc(NC(=O)c3cccc(Cl)c3)n2)nnn1-c1ccccc1C(F)(F)F | -3.14 | –
44 | Cc1cs/c(=N\N=C\c2ccc(O)cc2)n1Cc1ccco1 | -1.92 | –
45 | CCCCn1c(=O)c2oc3ccccc3c2n(CC(=O)Nc2ccccc2OC)c1=O | 2.82 | –
46 | COc1ccccc1Nc1nc(N)nc(N)c1S(=O)(=O)c1ccccc1 | -1.08 | –
47 | Cc1cccc(C(=O)Nc2ccc(S(=O)(=O)N3CCCCC3c3cccnc3)cc2)c1 (configuration not stated) | 0 | –
